An excerpt weighted towards active compounds, which were near 2.8% of everything screened.
DRD3 antagonist – antagonists of human D3 dopamine receptor. D3R cells, DiscoveRx beta-arrestin luminescence, antagonist mode; stronger effect = lower value. max response, negative = inhibition, %. 2.5% of 360,000 active. AID 652054; in the data active = max response below about -50%; inconclusive = no clear call, values can overlap the other calls; also: % is scaled to controls: 0 for no effect and ±100 for the full control effect
Target sequence (P35462 whole entry, looked up): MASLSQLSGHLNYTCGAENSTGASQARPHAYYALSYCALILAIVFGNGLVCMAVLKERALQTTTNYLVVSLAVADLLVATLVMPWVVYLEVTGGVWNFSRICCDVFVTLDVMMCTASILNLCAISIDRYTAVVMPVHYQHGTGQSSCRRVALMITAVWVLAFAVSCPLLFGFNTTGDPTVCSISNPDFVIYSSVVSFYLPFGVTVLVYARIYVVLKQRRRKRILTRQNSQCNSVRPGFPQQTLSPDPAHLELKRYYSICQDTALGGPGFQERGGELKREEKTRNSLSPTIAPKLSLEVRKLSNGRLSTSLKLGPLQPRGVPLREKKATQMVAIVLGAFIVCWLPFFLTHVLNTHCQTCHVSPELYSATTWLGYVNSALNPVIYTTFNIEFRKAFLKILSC
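Cells expressing the human receptor were seeded at 1500 cells/well, incubated overnight at 37 degrees C in 5% CO2, then exposed to library compounds with dopamine controls for 90 minutes at 37 degrees C before luminescent detection.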
D3 ag – D3 dopamine receptor (human) agonism; P35462; D3R DiscoveRx beta-arrestin cells, luminescence, 90 min; max activation, %; 0.58% of 410,000 active; AID 652048; in the data active = max activation above about 30%; also: 0% is about no effect
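Agonist-mode cell screen: cells plated at 1500/well and incubated overnight at 37 °C, then exposed to library compounds for 90 min at 37 °C. Detection reagent was added for 30–60 min at room temperature, and luminescence was read.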
B2AR arrestin – beta2AR (human) beta-arrestin recruitment activity; P07550; beta-arrestin recruitment to beta2AR, cell-based reporter; Potency, µM (top dose mostly 46.1 µM), for the others: at the highest dose activation, usual class: activators; 0.02% of 330,000 active; AID 492947; active = well fitted activation curve with a large enough effect; inconclusive = small, poorly fitted or top-dose-only effect;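 also: potency is read from the fitted curve at half-maximal effect; 0% = DMSO controls and full agonism = EC100 isoproterenol or metaproterenol; nearly all actives have a fitted effect of over 65% in size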
Giardia killer – Giardia lamblia killing; 0.15% of 340,000 active; activity change, % at 7.66 µM, hits read low; Giardia lamblia trophozoite viability; AID 540267; in the data active = activity change below about -80%; inconclusive = between about -30% and that limit;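 also: parasites exposed to compound for two days anaerobically before the ATP read; % is scaled to controls: 0 for no effect and ±100 for the full control effect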
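Trophozoites 100 cells/well + cpd; 48 hrs, 37 deg C, anaerobic. ATPLite 1-Step added, 15-30 min RT, luminescence read (ATP-based viability).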
* = called active by the depositor; ? = inconclusive; / = not tested or not shown.

SMILES	DRD3 antagonist	D3 ag	B2AR arrestin	Giardia killer
CC1CCCN(CCCOc2ccc(Cl)cc2Br)C1 (stereo not drawn)	-68*	-9	-2%	-11
c1coc(C2Nc3cccc4cccc(c34)N2)c1	/	/	0%	/
COc1ccc(NC2=Nc3ccccc3CC2)cc1	-56*	-34	0%	-4
CCOc1ccc(OCC)c(-c2c(=O)n(OCc3ccc(C(C)(C)C)cc3)c3ccccc3[n+]2[O-])c1	11	52*	-1%	6
CCc1cc(C(=O)c2ccc(Br)cc2)c(NC(=O)CN(CC)CC)s1	-62*	2	-1%	0
COc1ccc(CCNc2oc(COc3ccc(Br)cc3)nc2C#N)cc1OC	7	2	-3%	?
O=C(NC1CCN(Cc2ccc(Cl)c(Cl)c2)CC1)c1ccccc1	-99*	-21	0%	16
CCOc1ccccc1NC(=O)c1cc2c(=O)oc3ccccc3c2s1	/	3	/	/
COc1ccc(-c2ccc3oc(-c4ccsc4)c(-c4ccc(OC)cc4)c3c2)cc1	6	-8	/	25
CCS(=O)(=O)c1nc(S(=O)(=O)c2ccc(C)cc2)c(N2CCN(CCO)CC2)s1	-18	-13	0%	14
COC(=O)c1c(-c2ccc(Cl)cc2)noc1N1CCN(c2ccc(OC)cc2)CC1	/	69*	/	/
COc1ccccc1N1CCN(C(=O)CSc2nc3ccccc3nc2Cc2ccc(F)cc2)CC1	/	3	/	/
COc1ccc(-c2nc(C#N)c(NCCN(C)C)o2)cc1	-61*	-8	/	-3
O=c1c2c3c(sc2nc2n1CCC2)CCC3	-52*	-1	0%	-19
CCn1cc(Br)c(C(=O)Nc2ccccc2C(=O)OC)n1	2	-5	0%	-11
CCCc1ccc(-c2cc(C(=O)N/N=C/c3ccc([N+](=O)[O-])o3)c3ccccc3n2)cc1	-3	-5	0%	-94*
CC/C=C(\C(=O)N[C@@H]1C(=O)N2C(C(=O)OCOC(=O)C(C)(C)C)=C(COC(N)=O)CS[C@H]12)c1csc(N)n1	/	-30	/	/
O=[N+]([O-])O[C@@H]1CO[C@H]2[C@@H]1OC[C@@H]2O	/	4	/	/
O=C(CN1C(=O)C(=O)N(CCC2=CCCCC2)C1=O)c1c[nH]c2ccccc12	-52*	2	0%	4
CC(C)(C)OC(=O)NC(Cc1ccccc1)C(O)c1ccco1 (stereo not drawn)	/	/	/	4
COCCCNC(=O)C[C@@H]1C[C@@]2(C(=O)OC)CC(C)(C)CC=C2N(CCc2ccc(OC)c(OC)c2)C1=O	-70*	-21	/	/
Cc1onc(-c2c(F)cccc2Cl)c1C(=O)OCC(=O)Nc1cccc(S(=O)(=O)N(C)C)c1	-97*	-26	/	8
Cc1ccc(S(=O)(=O)c2cnc(-c3ccccc3)[nH]c2=O)cc1	/	/	/	9
CC1(c2ccccc2)NC(=O)N(CC(=O)Nc2ccc3c(c2)OCO3)C1=O (stereo not drawn)	0	-2	0%	-4
CCOC(=O)c1sc(NC(=O)/C=C/c2cnn(CC)c2C)c(C(=O)OCC)c1C	16	36*	0%	7
SMILES	DRD3 antagonist	D3 ag	B2AR arrestin	Giardia killer
CCNC(=O)N1CCN(CCCC(c2ccc(F)cc2)c2ccc(F)cc2)CC1	-114*	-88	0%	-10
O=[N+]([O-])c1cc(Cl)ccc1Nc1nc(Nc2ccc(Cl)cc2[N+](=O)[O-])nc(N2CCOCC2)n1	/	/	/	10
c1ccc2c(c1)ccn1c(Cc3ccsc3)c(C3CCCCC3)nc21	-83*	-17	/	/
O=C(Nc1ccc(Oc2ccccc2)cc1)c1ccc(F)c(S(=O)(=O)N2CCN(c3ccccc3F)CC2)c1	/	14	/	/
Cc1cc(C)c(C(=O)Nc2ccccc2)c(SCC(=O)Nc2ccc(Br)cc2C)n1	/	-8	/	/
CCC(C(=O)Nc1ccc(C)c(Cl)c1)n1c(=O)c(-c2ccccc2NC(C)=O)nc2ccccc21 (stereo not drawn)	/	-19	/	/
CCCN1CCN(CCCNC(=O)C2CCCN(c3nc4ccc(OCC)cc4s3)C2)CC1 (stereo not drawn)	7	23	0%	4
COc1ccccc1/C=C1\SC(N2CCC(C)CC2)=NC1=O	-65*	-24	1%	2
CCC1Nc2ncnc(N3CCCCC3)c2N(Cc2ccc(C)cc2)C1=O (stereo not drawn)	?	-9	0%	-8
CCOC(=O)C1CCCN(CCC(=O)Nc2ccccc2)C1 (stereo not drawn)	-8	-13	0%	-8
CN(C)c1ccc(NC(=O)Nc2ccc3c(c2)c(=O)n(C)n3-c2ccccc2)cc1	0	-5	/	/
CCCC[C@@H]1CCCO[C@@](C(=O)NCCOC)(C(F)(F)F)C1	/	/	/	-9
Cc1cc(O)c(NC(=S)NC(=O)c2ccc(-c3ccc(Cl)cc3)o2)cc1C	-76*	-32	0%	2
COc1ccc(CN2CCSCC2)c(OC)c1C	-1	7	-1%	?
CCc1ccc(S(=O)(=O)/N=C2\C=C(Nc3ccc(C(=O)O)cc3)C(=O)c3ccccc32)cc1	-68*	-30	0%	24
COc1cc(N=c2ssnc2Cl)cc(OC)c1	-71*	-8	0%	18
CCC1CCCCN1CCCNC(=O)c1ccc2c(c1)N(Cc1ccc(Cl)cc1)C(=O)c1ccccc1S2(=O)=O (stereo not drawn)	/	-7	/	/
COc1cc(C(C)=O)ccc1OCCCN1CCC(Cc2ccccc2)CC1	-90*	-21	0%	3
NC(=O)C[n+]1cccc(CNC(=O)c2ccc(OC(F)F)cc2)c1	9	0	0%	-8
COc1ccc(C(NC(=O)C2CCN(Cc3ccc(Oc4ccccc4)cc3)CC2)c2ccccc2C)cn1 (stereo not drawn)	-79*	-15	/	/
CCOC(=O)/C(=C\c1ccc(OC(F)F)cc1)C1=Nn2c(nnc2-c2ccc(Cl)cc2)SC1	-90*	-9	0%	27
Fc1ccc(Sc2nc(-c3ccccc3)nnc2C(F)(F)F)cc1	-88*	-17	0%	-11
O=c1oc(CCCO)cc2ccc(C#Cc3ccsc3)cc12	59	27	1%	-15
CCc1ccc(OC2(C)CCN(Cc3ccc4c(c3)OCCO4)C2)cc1 (stereo not drawn)	11	-18	/	/
O=C(NCc1cccnc1)C(=O)NCC(c1ccco1)N1CCN(c2ccccc2F)CC1 (stereo not drawn)	22	51*	-1%	-6
Oc1c(Br)cc(Cl)cc1C=Nc1ccccc1Br	-73*	-20	-1%	-7
O=C(CN(C(=O)CCC(=O)Nc1ccccn1)c1cccc(F)c1)NCc1ccc(F)cc1	0	32*	0%	4

Screens from PubChem.
